Compounds with a hit are over-represented: about 3.9% of the library has one in this group of screens.
TGFb inhibitor – blocks TGF-b signaling | actives 1.2% (n = 410,000) | HepG2 CAGA-GFP TGF-b/SMAD3 reporter, GFP fluorescence, 18 h; TGF-beta stimulated, 500 pg/mL final | Potency, µM (titrated, usually from 46.1 µM), for inactives: at the top dose activity, negative = inhibition, actives largely listed as inhibitors | AID 588855; note: % is set by controls: 0 for no effect and ±100 for the full control effect; nearly all actives have a fitted effect of over 65% in size
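Inhibition of TGF-beta-driven CAGA-GFP reporter expression in HEPG2 cells is measured by cellular GFP fluorescence after 18 h stimulation with 500 pg/mL recombinant TGF-beta in 1% FBS medium at 37 degrees C.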
HepG2 tox – HepG2 cytotoxicity, counter-screen for TGF-b inhibitors. HepG2 CAGA-GFP viability, ATP luminescence, 18 h. Potency, µM (top dose mostly 46.1 µM), for inactives: at the top dose activity change, negative = cytotoxicity, hits mostly cytotoxic. actives 0.76% (n = 410,000)
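CellTiter-Glo luminescence gave cytotoxicity after 18 hours at 37 degrees C. The cells were HepG2 CAGA-GFP in 1% FBS DMEM, stimulated with 500 pg/mL TGF-beta after compound addition. %Activity was normalised to no-cell wells (complete cell-killing) and DMSO (no toxicity), and curves were fitted and classified.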
HT1080NT lethal – kills 2HG-producing HT-1080-NT fibrosarcoma cells; Potency, µM (doses to about 46.1 µM), inactives show top-dose activity, negative = less viability, most hits filed as cytotoxic; HT-1080-NT fibrosarcoma viability, CellTiter-Glo ATP luminescence, 48 h; actives 1.6% (n = 360,000);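 note: NT is the 2HG producing partner of a matched IDH1 knockdown line; 0% = DMSO-treated cells and -100% = media-only wells without cells; nearly all actives have a fitted effect of over 55% in size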
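Compounds were tested in concentration-response format on HT-1080-NT cells for 48 hours at 37 degrees C. Cell viability came from CellTiter-Glo luminescence; curves were classified by r2, response magnitude and activity.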
ATXN2 expr inh – reduces ATXN2 reporter expression in HEK-293 cells. HEK-293 ATXN2-luciferase reporter, luminescence, 24 h. Potency, µM (titrated, usually from 57 µM), for the others: top-dose activity change, negative = inhibition, most hits filed as inhibitors. actives 0.72% (n = 360,000). AID 1745845; note: % is set by controls: 0 for no effect and ±100 for the full control effect; nearly all actives have a fitted effect of over 55% in size
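qHTS (up to 57 uM final) was run with 24 h compound exposure of reporter cells at 37 °C. Each well was multiplexed: SteadyGlo luminescence measured ATXN2-luciferase expression after a fluorogenic Gly-Phe-AFC viability readout (25 uM final).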
ATXN viability – reduces viability in counter-screen for ATXN expression inhibitors | AID 651635 | S2 cells (HEK-293 line with an ATXN2-luciferase reporter) viability, CellTiter-Fluor protease fluorescence, 24 h | Potency, µM (top dose mostly 56.7 µM), hits mostly cytotoxic | actives 0.49% (n = 400,000); note: nearly all actives have a fitted effect of over 40% in size
HT1080 IDH1KD tx – kills HT-1080 cells with IDH1 knockdown; HT-1080 IDH1 knockdown viability, ATP luminescence, 48 h; Potency, µM (series often up to 46.1 µM), for the others: top-dose activity, negative = toxicity, usual class: cytotoxic; actives 2% (n = 360,000);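 note: 0% = DMSO wells and -100% = cell-free medium wells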
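After a 2 h attachment period, IDH1KD HT-1080 cells took pin-transferred compound for 48 h at 37 °C; ATP-based luminescence after 10 min room-temperature reagent incubation reported viability.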
The depositor's hits bear a star; i = inactive; ? = inconclusive; · = no result given; ! = not confirmed by another sample. Calls come from the whole dose curve; as a rule, active = well fitted curve in the direction sought with a large enough effect; inconclusive = small, poorly fitted or top-dose-only effect, or another doubt; inactive = no such curve, though single readings can be large; an effect the other way counts as inactive or inconclusive. Potency is the fitted concentration of half-maximal effect.

SMILES	TGFb inhibitor	HepG2 tox	HT1080NT lethal	ATXN2 expr inh	ATXN viability	HT1080 IDH1KD tx
Cc1nc(C)n(CC(=O)N2CCOc3ccc(CN4CCN(C)C[C@@H]4c4ccccc4)cc3C2)n1	·	·	·	·	i	·
COc1ccccc1N1CCN(C(=O)C2CCCN(S(=O)(=O)c3ccc4c(c3)CCCN4C(C)=O)C2)CC1 (configuration not stated)	?	-7%	-11%	18µM*!	?	-6%
Cc1ccc(-c2cc(C(=O)N3N=C(C(F)F)CC3(O)C(F)F)c3ccccc3n2)cc1C (configuration not stated)	?	20µM*	?	?	18µM*	?
O=C(CSC1CN(C(c2ccccc2)c2ccccc2)C1)N/N=C/c1ccccc1	-22%	i	?	2%	i	23µM*
CC(=NNC(=S)SCc1ccccc1)c1ccccn1	?	-32%	?	?	?	?
Cc1cccc(C(=O)NNC(=O)c2c(O)c3ccccc3n(C)c2=O)c1	?	-22%	?	-9%	i	?
Nc1ncnc(N)c1N=Nc1ccccc1	-23%	-42%	?	?	i	12µM*
Cc1ccc(C)c(C(=O)N2CCC(C3(c4ccccn4)NC(=O)N(CC4CCCO4)C3=O)CC2)c1 (configuration not stated)	·	·	·	·	i	·
COc1cccc(Cc2nc3ccccc3nc2SCC(=O)NCCc2ccccc2)c1	?	-37%	·	-20%	·	·
O=c1cc(-c2cccc(F)c2)[nH]c2ccccc12	?	7%	1.8µM*	5%	?	1.5µM*
Cc1cccc(-c2nc(CCNC(=O)c3ccccc3Br)cs2)c1	?	-8%	·	·	·	·
Cc1cccc(N2CCN(C(=O)C3CCN(C(=O)c4cc5sccc5n4C)CC3)CC2)c1C	11µM*	-12%	·	·	·	·
O=C1Nc2ccc(Br)cc2C1(O)c1ccccc1 (configuration not stated)	-6%	0%	-5%	9%	i	6%
O=C1Cc2c(-c3ccccc3)cc(-c3cccc(Cl)c3)nc2-c2ccccc2N1	-8%	0.89µM*	-2%	?	?	-10%
Cc1nnc(N2CCCC(C(=O)NCc3ccc(OC(C)C)cc3)C2)c2nn(-c3ccccc3)c(C)c12 (configuration not stated)	-28%	-25%	?	?	16µM*	?
O=C(CSc1nc2c([nH]c3ccccc32)c(=O)n1-c1cccc(Cl)c1)c1ccccc1	-10%	-4%	·	8%	i	·
CCOC(=O)c1ccc(N2C(=O)c3n[nH]c(-c4ccco4)c3C2c2cccc(OC)c2)cc1 (configuration not stated)	4.5µM*	-73%	·	?	?	·
CC(=O)Nc1ccccc1-c1nc2ccccc2n(CC(=O)c2ccc(Br)cc2)c1=O	0%	-10%	·	-9%	i	·
O=[N+]([O-])c1c(NCCCO)cc(SCc2ccco2)c2nonc12	11µM*	-55%	-25%	0%	·	?
CCOC(=O)[C@]12CCCC=C1N(Cc1ccccc1)C(=O)[C@H](CC(=O)NCc1cccc(C(F)(F)F)c1)C2	·	·	29µM*	·	·	?
CCCC1=NN2C(=N)/C(=C\c3cc(C)n(-c4cccc(C)c4)c3C)C(=O)N=C2S1	-4%	3.5µM*	0%	9%	i	-14%
CCCCCCCCCCCCCCCCCCOP(=O)([O-])OC1CC[N+](C)(C)CC1	·	·	·	·	i	·
N#C/C(=C\c1cccc(Br)c1)C(=O)N1CCCCC1	?	-180%	23µM*	-3%	i	16µM*
CSc1cccc(CN2CCCC(CO)(Cc3cccc(Cl)c3)C2)c1 (configuration not stated)	1%	-2%	14%	2%	i	6%
CCCCNc1ncnc2c1cnn2-c1ccc(Cl)cc1	?	-4%	12µM*	14%	?	9.2µM*
SMILES	TGFb inhibitor	HepG2 tox	HT1080NT lethal	ATXN2 expr inh	ATXN viability	HT1080 IDH1KD tx
CC(C(=O)Nc1ccc(C(F)(F)F)cc1)N(C)CC(=O)N1CCN(Cc2ccccc2)CC1 (configuration not stated)	?	-16%	-1%	-19%	i	-15%
CC1CN(c2ccc([N+](=O)[O-])c(NCCOc3ccccc3)c2)CCN1 (configuration not stated)	?	-49%	15µM*	0%	?	16µM*
Cc1ccc(CNC(=O)CSc2ncc3c(n2)-c2cc(Cl)ccc2N(C)S3(=O)=O)cc1	-25%	0%	·	2%	i	·
Cc1ccc(S(=O)(=O)Oc2ccccc2/C=N/NC(N)=S)cc1	-18%	-53%	4.5µM*	-21%	i	?
CCS(=O)(=O)Nc1cc(C(=O)N2CCCN(C=O)CC2)c2c(c1)nc(-c1ccccc1)n2C	·	·	·	·	i	·
Cc1ccccc1CN1C(=O)c2ccccc2Sc2ccc(C(=O)NCCc3ccccc3)cc21	?	-22%	·	·	·	·
CN(C)CC1CCCCC1C1(O)c2ccccc2CSc2sccc21 (configuration not stated)	-19%	-69%	18µM*	0%	i	18µM*
COc1cc(OC)c(/C=C/c2cc3ccccc3c[n+]2C)c(OC)c1	7.9µM*	-37%	·	·	·	·
CC[C@H]1OC(=O)[C@H](C)[C@@H](O[C@H]2C[C@@](C)(OC)[C@@H](O)[C@H](C)O2)[C@H](C)[C@@H](O[C@@H]2O[C@H](C)C[C@H](N(C)C)[C@H]2O)[C@](C)(O)C[C@@H](C)/C(=N\OCOCCOC)[C@H](C)[C@@H](O)[C@]1(C)O	·	·	·	·	i	·
COC(=O)C1CCN(Cc2ccc3c(c2)CN(C(=O)c2ccc(-n4cnnn4)cc2)CCO3)CC1	·	·	·	·	i	·
CN(C)S(=O)(=O)c1ccc(NC(=O)CN2CCC(Cc3ccccc3)CC2)cc1	-2%	-29%	-24%	·	?	-2%
CC1(Oc2ccc3ccccc3c2)CCN(Cc2cccn2-c2nccs2)C1 (configuration not stated)	?	-33%	21µM*	-20%	?	15µM*
O=C(N/N=C/c1ccccn1)c1cc(-c2ccccc2)nc2ccccc12	10µM*	-22%	0%	·	?	-19%
CCOC(=O)c1c(C)n(C)c2ccc(OCC(O)CN3CCC(C)CC3)cc12 (configuration not stated)	-1%	-13%	-3%	-23%	i	-5%
C/C=C(/C)C(=O)OC1CC(C)(C)C[C@H]2C3=CC[C@@H]4[C@@]5(C)CCC(O[C@@H]6O[C@@H](C(=O)O)[C@@H](O)C(O[C@@H]7OC[C@H](O)[C@@H](O)[C@@H]7O[C@@H]7OC(CO)C(O)[C@@H](O)[C@@H]7O)C6O[C@@H]6OC(CO)C(O)C(O)C6O)[C@@](C)(CO)[C@@H]5CC[C@]4(C)[C@]3(C)CC(O)[C@@]12CO (some centres not stated)	14µM*	14µM*	?	0%	32µM*	?

Screening results: PubChem BioAssay, National Center for Advancing Translational Sciences (NCATS)
